Data taken from PubChem BioAssay (NCI).
Compounds without any hit were thinned out: in the full panel of roughly 79,000, 15% have a hit. The source made the active and inactive calls. No stated cut-off is given here; in the data, active means growth inhibition above about 70%; inactive means the rest.

Columns and labels:
[1] = NCI Yeast Anticancer Drug Screen. Data for the rad52 strain (AID 147);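 further: 0% = growth of vehicle-treated control cultures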; details: S. cerevisiae rad52 mutant growth inhibition, stronger effect = higher value
Method in brief: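 Growth of repair-deficient yeast cells was compared between compound-treated and vehicle-treated cultures to give percent inhibition.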

[2] = NCI Yeast Anticancer Drug Screen. Data for the wt1 strain (AID 149);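 further: 0% = growth of vehicle-treated wt1 cultures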; details: S. cerevisiae wt1 strain (SPY 50644) growth inhibition, stronger effect = higher value
Method in brief: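 Using yeast strain wt1, compound-induced growth inhibition was determined against vehicle-treated cultures.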

[3] = NCI Yeast Anticancer Drug Screen. Data for the rad50EPP+ strain (AID 151);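 further: 0% = growth of vehicle-treated control cultures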; details: S. cerevisiae rad50 mutant strain, stronger effect = higher value
Method in brief: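 Measured: growth inhibition of rad50EPP+ yeast. Reference: vehicle-treated controls. Screen uses strains with defined genetic alterations in DNA damage repair or cell cycle control.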

[4] = NCI Yeast Anticancer Drug Screen. Data for the mgt1 strain (AID 153); details: S. cerevisiae mgt1 mutant growth inhibition, stronger effect = higher value
Method in brief: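 Compounds were applied to mgt1 mutant yeast, and growth was then compared against vehicle-treated control cultures to give percent inhibition.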

[5] = NCI Yeast Anticancer Drug Screen. Data for the rad50 strain (AID 155);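 further: 0% = growth of vehicle-only cultures of the same strain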; details: S. cerevisiae rad50 strain growth inhibition, stronger effect = higher value
Method in brief: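 Relative growth inhibition (compound vs vehicle) was measured in yeast with a defined repair-gene alteration.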

[6] = NCI Yeast Anticancer Drug Screen. Data for the mec2-1 strain (AID 157); details: S. cerevisiae mec2-1 strain, stronger effect = higher value
Method in brief: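 Compounds were applied to mec2-1 yeast cells. Their growth was then compared with that of vehicle-treated cultures to give growth inhibition.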

[7] = NCI Yeast Anticancer Drug Screen. Data for the sgs1 mgt1 strain (AID 161);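 further: 0% = growth of cultures given vehicle only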; details: S. cerevisiae sgs1 mgt1 strain, stronger effect = higher value
Method in brief: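 Yeast cells carrying a defined DNA-repair defect were exposed to test compounds. Growth inhibition was measured relative to vehicle-treated controls.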

[8] = NCI Yeast Anticancer Drug Screen. Data for the CLN2oe strain (AID 163);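 further: 0% = growth of vehicle-only control cultures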; details: S. cerevisiae CLN2oe strain, stronger effect = higher value
Method in brief: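 Cells of an engineered yeast line with disturbed cell-cycle regulation are treated with compound. Inhibition of growth is then calculated relative to the vehicle-treated reference.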

[9] = NCI Yeast Anticancer Drug Screen. Data for the cln2 rad14 strain (AID 165);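 further: 0% = growth equal to vehicle treated cultures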; details: S. cerevisiae cln2 rad14 strain, stronger effect = higher value
Method in brief: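 Strain: cln2 rad14 yeast, altered in cell cycle control and DNA damage repair. Read-out: growth inhibition vs vehicle.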

[10] = NCI Yeast Anticancer Drug Screen. Data for the bub3 strain (AID 167); details: S. cerevisiae bub3 mutant strain, stronger effect = higher value
Method in brief: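 Screening used yeast with an engineered genetic alteration affecting cell cycle control. Compound-exposed cultures were compared with vehicle cultures, and reduced growth was taken as inhibition.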

[11] = NCI Yeast Anticancer Drug Screen. Data for the wt2 strain (AID 169);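 further: 0% = growth of vehicle-treated yeast cultures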; details: S. cerevisiae wt2 strain growth inhibition, stronger effect = higher value
Method in brief: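 Growth of compound-treated yeast is measured and expressed as inhibition relative to vehicle-only controls.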

[12] = NCI Yeast Anticancer Drug Screen. Data for the mlh1 strain (AID 171);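 further: 0% = growth of vehicle-treated control cultures of the same strain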; details: S. cerevisiae mlh1 strain growth inhibition, stronger effect = higher value
Method in brief: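 Test agents were incubated with yeast bearing a defined DNA damage repair or cell cycle control alteration; values are growth inhibition normalised to vehicle-treated cultures.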

[13] = NCI Yeast Anticancer Drug Screen. Data for the sgs1 strain (AID 173);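 further: 0% = growth of vehicle-only control cultures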; details: S. cerevisiae sgs1 mutant, stronger effect = higher value
Method in brief: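 Strain with an altered DNA repair or cell cycle pathway exposed to compound. Growth then measured. Value = inhibition versus vehicle control.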

[14] = NCI Yeast Anticancer Drug Screen. Data for the mlh1 rad18 strain (AID 175); details: S. cerevisiae mlh1 rad18 strain growth inhibition, stronger effect = higher value
Method in brief: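 A repair-deficient yeast strain is exposed to test compound, and growth is scored relative to vehicle-treated controls.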

[15] = NCI Yeast Anticancer Drug Screen. Data for the rad18 strain (AID 177); details: S. cerevisiae rad18 mutant growth inhibition, stronger effect = higher value
Method in brief: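 DNA-repair-defective yeast; compound treatment; growth inhibition scored against vehicle.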

[16] = NCI Yeast Anticancer Drug Screen. Data for the rad14 strain (AID 159);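 further: 0% = growth of vehicle-treated control cultures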; details: S. cerevisiae rad14 strain growth inhibition, stronger effect = higher value
Method in brief: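 Screen for anticancer potential: a yeast strain altered in DNA damage repair is grown with compound, and reduced growth is quantified against vehicle controls.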

[17] = at 5.0 µM (retest, dose inferred, filed as 0.5)
[18] = at 50.0 µM (retest, dose inferred, filed as 5.0)

Measured: growth inhibition

CN(Cc1cnc2nc(N)nc(N)c2n1)c1ccc(C(=O)NC(CCC(=O)O)C(=O)O)c2ccccc12 (centres undefined)
active: [1]; at 33.0 µM 90% | [1]; at 100.0 µM 93% | [2]; at 100.0 µM 90% | [3]; at 100.0 µM 79% | [4]; at 100.0 µM 79% | [5]; at 33.0 µM 89% | [5]; [18] 80% | [5]; at 50.0 µM 81.2% | [5]; at 100.0 µM 92% | [6]; at 3.7 µM 72% | [6]; [17] 72% | [6]; at 11.0 µM 92% | [6]; at 33.0 µM 95% | [6]; [18] 94% | [6]; at 50.0 µM 87.2% | [6]; at 100.0 µM 96% | [7]; [18] 71% | [7]; at 50.0 µM 72.7% | [10]; [18] 72% | [10]; at 50.0 µM 80.3% | [10]; at 100.0 µM 84% | [11]; at 100.0 µM 78% | [12]; at 100.0 µM 83% | [13]; at 33.0 µM 82% | [13]; at 100.0 µM 85% | [14]; [18] 72% | [15]; at 33.0 µM 79% | [15]; at 100.0 µM 89%
inactive: [1]; at 1.2 µM 16% | [1]; at 3.7 µM 24% | [1]; at 11.0 µM 66% | [2]; at 1.2 µM 12% | [2]; at 3.7 µM 17% | [2]; at 11.0 µM 28% | [2]; at 33.0 µM 69% | [3]; at 1.2 µM 5% | [3]; at 3.7 µM 24% | [3]; at 11.0 µM 41% | [3]; at 33.0 µM 57% | [4]; at 1.2 µM -18% | [4]; at 3.7 µM 1% | [4]; at 11.0 µM 25% | [4]; at 33.0 µM 51% | [5]; at 1.2 µM -2% | [5]; at 3.7 µM 22% | [5]; [17] -4% | [5]; at 11.0 µM 60% | [6]; at 1.2 µM 17% | [7]; [17] 27% | [8]; at 1.2 µM -14% | [8]; at 3.7 µM -12% | [8]; at 11.0 µM -28% | [8]; at 33.0 µM 7% | [8]; at 100.0 µM 58% | [9]; [17] -6% | [9]; [18] 45% | [9]; at 50.0 µM 35.1% | [10]; at 1.2 µM -5% | [10]; at 3.7 µM -7% | [10]; [17] -49% | [10]; at 11.0 µM 2% | [10]; at 33.0 µM 57% | [11]; at 1.2 µM -50% | [11]; at 3.7 µM -45% | [11]; at 11.0 µM -4% | [11]; at 33.0 µM 39% | [12]; at 1.2 µM 17% | [12]; at 3.7 µM 32% | [12]; at 11.0 µM 42% | [12]; at 33.0 µM 66% | [13]; at 1.2 µM 26% | [13]; at 3.7 µM 36% | [13]; at 11.0 µM 58% | [14]; [17] -13% | [15]; at 1.2 µM 17% | [15]; at 3.7 µM 25% | [15]; at 11.0 µM 38%

C=C1N(C)c2ccc(Cl)cc2C1(C)C
active: [1]; at 100.0 µM 94% | [2]; at 100.0 µM 92% | [4]; at 100.0 µM 97% | [5]; [18] 99% | [5]; at 50.0 µM 88.9% | [5]; at 100.0 µM 94% | [6]; [17] 77% | [6]; [18] 100% | [6]; at 50.0 µM 90.1% | [6]; at 100.0 µM 96% | [16]; at 100.0 µM 95% | [7]; [18] 88% | [8]; at 100.0 µM 96% | [9]; [18] 86% | [10]; [18] 93% | [10]; at 100.0 µM 97% | [11]; at 100.0 µM 94% | [12]; at 100.0 µM 94% | [13]; at 100.0 µM 92% | [15]; at 100.0 µM 94%
inactive: [1]; at 1.2 µM -26% | [1]; at 3.7 µM -25% | [1]; at 11.0 µM -38% | [1]; at 33.0 µM -7% | [2]; at 1.2 µM -37% | [2]; at 3.7 µM -28% | [2]; at 11.0 µM -30% | [2]; at 33.0 µM -21% | [3]; at 1.2 µM -5% | [3]; at 3.7 µM -7% | [3]; at 11.0 µM -23% | [3]; at 33.0 µM -18% | [3]; at 100.0 µM -6% | [4]; at 1.2 µM -23% | [4]; at 3.7 µM 0% | [4]; at 11.0 µM 0% | [4]; at 33.0 µM 29% | [5]; at 1.2 µM 4% | [5]; at 3.7 µM -22% | [5]; [17] 68% | [5]; at 11.0 µM -26% | [5]; at 33.0 µM 20% | [6]; at 1.2 µM -3% | [6]; at 3.7 µM 4% | [6]; at 11.0 µM -8% | [6]; at 33.0 µM 19% | [16]; at 1.2 µM -33% | [16]; at 3.7 µM -37% | [16]; at 11.0 µM -23% | [16]; at 33.0 µM 12% | [7]; [17] -6% | [8]; at 1.2 µM -16% | [8]; at 3.7 µM -31% | [8]; at 11.0 µM -22% | [8]; at 33.0 µM 4% | [9]; [17] 64% | [10]; at 1.2 µM 18% | [10]; at 3.7 µM 28% | [10]; [17] -1% | [10]; at 11.0 µM 5% | [10]; at 33.0 µM 28% | [11]; at 1.2 µM -30% | [11]; at 3.7 µM -30% | [11]; at 11.0 µM -28% | [11]; at 33.0 µM -23% | [12]; at 1.2 µM -45% | [12]; at 3.7 µM -43% | [12]; at 11.0 µM -30% | [12]; at 33.0 µM 3% | [13]; at 1.2 µM -24% | [13]; at 3.7 µM -46% | [13]; at 11.0 µM -47% | [13]; at 33.0 µM 1% | [15]; at 1.2 µM -2% | [15]; at 3.7 µM -18% | [15]; at 11.0 µM -26% | [15]; at 33.0 µM 15%

O=C1C=CC(=O)N1c1ccc(N2C(=O)C=CC2=O)cc1
inactive: [1]; at 1.2 µM 43% | [2]; at 1.2 µM 33% | [3]; at 1.2 µM 3% | [3]; at 3.7 µM 49% | [4]; at 1.2 µM 60% | [5]; at 1.2 µM 32% | [5]; [17] 44% | [6]; at 1.2 µM 46%
active: [1]; at 3.7 µM 93% | [1]; at 11.0 µM 100% | [1]; at 33.0 µM 100% | [1]; at 100.0 µM 99% | [2]; at 3.7 µM 95% | [2]; at 11.0 µM 100% | [2]; at 33.0 µM 100% | [2]; at 100.0 µM 98% | [3]; at 11.0 µM 85% | [3]; at 33.0 µM 99% | [3]; at 100.0 µM 99% | [4]; at 3.7 µM 102% | [4]; at 11.0 µM 100% | [4]; at 33.0 µM 100% | [4]; at 100.0 µM 98% | [5]; at 3.7 µM 97% | [5]; at 11.0 µM 100% | [5]; at 33.0 µM 100% | [5]; [18] 73% | [5]; at 50.0 µM 92.2% | [5]; at 100.0 µM 99% | [6]; at 3.7 µM 101%
